Measurements reported in article PMC4336329 (PLoS ONE, 2015).
Screen size: about 310,000 compounds; about 14,000 (4.5%) showed an effect of 50% or more. Effects have a minus sign here. The sample as a whole holds a higher share of strong results than the screen did.

target: human ether-à-go-go-related gene (hERG) potassium channel (human, UniProt Q12809); assay: primary screen, population patch clamp on CHO cells stably expressing hERG; higher = less effect of the substance
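Note: peak tail current of the secondary pulse compared with the same well before compound.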

human ether-à-go-go-related gene (hERG) potassium channel, sequence (Q12809 whole entry, looked up): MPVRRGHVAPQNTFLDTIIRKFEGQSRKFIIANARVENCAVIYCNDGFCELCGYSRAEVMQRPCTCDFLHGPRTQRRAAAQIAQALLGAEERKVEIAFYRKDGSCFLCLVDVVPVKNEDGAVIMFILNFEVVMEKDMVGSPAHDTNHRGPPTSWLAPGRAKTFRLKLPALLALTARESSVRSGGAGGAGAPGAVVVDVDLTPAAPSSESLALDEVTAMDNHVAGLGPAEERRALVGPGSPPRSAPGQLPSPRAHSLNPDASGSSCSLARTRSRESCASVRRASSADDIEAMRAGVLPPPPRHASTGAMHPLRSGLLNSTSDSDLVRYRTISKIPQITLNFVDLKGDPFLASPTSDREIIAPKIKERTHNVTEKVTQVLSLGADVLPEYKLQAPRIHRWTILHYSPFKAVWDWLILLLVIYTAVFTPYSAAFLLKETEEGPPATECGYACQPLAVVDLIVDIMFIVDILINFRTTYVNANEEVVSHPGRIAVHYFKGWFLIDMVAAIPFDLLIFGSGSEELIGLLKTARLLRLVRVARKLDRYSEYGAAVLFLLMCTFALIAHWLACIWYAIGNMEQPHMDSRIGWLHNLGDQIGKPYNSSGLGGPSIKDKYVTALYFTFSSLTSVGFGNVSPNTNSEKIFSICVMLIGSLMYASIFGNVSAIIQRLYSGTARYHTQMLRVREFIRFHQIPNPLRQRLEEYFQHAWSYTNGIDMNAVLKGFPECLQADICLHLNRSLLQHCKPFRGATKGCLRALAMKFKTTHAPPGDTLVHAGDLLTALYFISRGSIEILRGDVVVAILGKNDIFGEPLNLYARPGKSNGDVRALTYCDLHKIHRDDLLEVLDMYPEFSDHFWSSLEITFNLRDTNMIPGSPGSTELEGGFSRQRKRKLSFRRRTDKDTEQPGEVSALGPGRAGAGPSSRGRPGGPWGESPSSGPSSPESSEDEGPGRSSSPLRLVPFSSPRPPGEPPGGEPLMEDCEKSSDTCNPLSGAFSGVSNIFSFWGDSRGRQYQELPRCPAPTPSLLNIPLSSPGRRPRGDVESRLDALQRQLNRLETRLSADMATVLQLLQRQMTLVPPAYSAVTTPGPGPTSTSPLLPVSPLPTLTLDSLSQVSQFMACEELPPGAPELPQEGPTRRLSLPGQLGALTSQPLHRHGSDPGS

Structure (SMILES) | hERG current change (%, negative = inhibition) at 10uM
Cn1c(Cl)nc2c1c(=O)n(Cc1cccc(Br)c1)c(=O)n2C | -35.3%
Cc1cccc(CN2CCC(C(=O)Nc3cccc(-c4cccc(F)c4)c3)CC2)n1 | -74%
COc1cccc2cc(/C(=N/O)c3ccc(Br)cc3)oc12 | 5.41%
COc1ccccc1CNCc1cc(OC)c(OC)cc1OC | -10.3%
O=C(Cc1ccccc1)N[C@H](c1ccccc1)P(=O)(O)CO | 8.47%
CCOC(=O)c1cccc(NC(=O)/C(=C\c2ccccc2)NC(=O)c2ccccc2Cl)c1 | 3.62%
CCCCCc1c(O)c2ccccc2[nH]c1=O | 7.97%
C=CCn1c(SCCN2CCCCC2)nc2c1c(=O)[nH]c(=O)n2C | -47.3%
CC(=O)c1ccc(Nc2ncnc3c2oc2ccccc23)cc1 | 7.05%
CCOC(=O)N1CCN(C(=O)C2CCCN(S(=O)(=O)c3ccc(OCC)cc3)C2)CC1 (stereo not shown) | -46.2%
CCOc1ccc(CN2CCN(C3CCSCC3)CC2CCO)cc1 (stereo not shown) | -74.3%
Cc1ccc(-c2ccc(=O)n(CC(=O)NCCN(CC(C)C)CC(C)C)n2)cc1 | -16.3%
CN(CC(=O)OCC(=O)c1c(N)n(C)c(=O)n(C)c1=O)S(=O)(=O)c1ccc(Cl)cc1 | -69.3%
Cc1ccc(OCCC(=O)Nc2ccc(C)c(F)c2)cc1 | -50.6%
Cc1nc2ccsc2c(=O)n1-c1cccc(Cl)c1 | 14.4%
Cn1nc(C(=O)N2CCN(c3ccc([N+](=O)[O-])cc3)CC2)c2c1-c1ccccc1S(=O)(=O)C2 | -31.4%
Oc1ccccc1-c1nc(NCCN2CCOCC2)c2ccccc2n1 | -26.2%
Cc1nc(N2CCNCC2)c2c3c(sc2n1)CCCC3 | -2.23%
O=C1NCCN(Cc2ccoc2)C1CC(=O)N(Cc1ccccc1)CC1CCC1 (stereo not shown) | 8.87%
O=C(Nc1cccc(C(=O)N2CCN(c3ccc(F)cc3)CC2)c1)c1ccccc1 | -58.7%
COC(=O)C(Sc1nc(C)cc(C)c1C#N)c1ccccc1 (stereo not shown) | -10.6%
CC1CCN(C(=O)CCc2ccc(S(=O)(=O)NC(C)(C)C)cc2)CC1 | -5.31%
Cc1noc(C)c1C(=O)NCCc1ccccc1 | 0.324%
CC(C)(C)c1cc(CN2CCCCC2)cc(C(C)(C)C)c1O | -50.7%
COc1cnc(-c2ccccn2)nc1Oc1ccccc1 | -72.8%
O=C(Nc1ccccc1N1CCCC1)c1ccco1 | 6.36%

Structure (SMILES) | hERG current change (%, negative = inhibition) at 10uM
NC(=O)CSc1nc2c(sc3ccccc32)c(=O)n1CCCC(=O)NCC1CCCO1 (stereo not shown) | -16.8%
COc1cc(O)c(C(CC(=O)N2CCCC(C)C2)c2ccc3c(c2)OCO3)c(OC)c1 (stereo not shown) | -5.66%
O=C(COC(=O)c1ccc(F)cc1F)Nc1ccc2[nH]c(=O)[nH]c2c1 | 10.3%
CCOCCc1nnc(NC(=O)c2cccc(F)c2)s1 | 0.0842%
O=C(CCC(=O)N1CCN(Cc2ccc(F)cc2)CC1)Nc1nnc(C2CCCCC2)s1 | 6.92%
CC1=C(C(=O)OCC2CCCO2)C(c2ccc(Cl)c(Cl)c2)NC(=O)N1 (stereo not shown) | 11.4%
CCOC(=O)CNC(=S)N(CCCN1CCCCC1)Cc1cccs1 | -62.6%
CN(C)CCN(C(=O)CCc1ccccc1)c1nc2c(F)cc(F)cc2s1.Cl | -33.4%
Cc1ccccc1C(CC(=O)c1cccs1)C(C#N)C#N (stereo not shown) | 20.2%
O=C(NC(=S)NCCCN1CCOCC1)c1ccc(Br)cc1 | -42.9%
O=[N+]([O-])c1cc(C(F)(F)F)ccc1NCCOc1ccccc1 | -3.64%
O/N=C1\CCSc2ccc(F)cc21 | -6.52%
Cc1ccc2nc(N/N=C\c3ccc([N+](=O)[O-])o3)nc(-c3ccccc3)c2c1 | -72.6%
CCc1nc(Nc2ccccc2)c2nnn(Cc3ccccc3)c2n1 | 8.23%
CN(C)c1cccc2cccc(N(C)C)c12 | -3.13%
CCCCNC(=O)Nc1c(C(=O)OCC)[nH]c2ccccc12 | 6.83%
CC(=O)c1sc(NC(=O)c2ccc(COc3ccccc3Cl)o2)nc1C | 33.5%
C=CCOc1ccc(/C=N/NC(=O)CN2CCOCC2)cc1OCC | 12.4%
CC1CCC/C(=C\Nc2ccc(O)cc2)C1=O (stereo not shown) | -0.0111%
COc1c(C)cc(C(=O)C2CCCN(Cc3cccc(C)n3)C2)cc1C (stereo not shown) | -48.7%
O=C(NC1CC2CCC(C1)N2Cc1ccccc1)c1cccc(F)c1 (stereo not shown) | -60.5%
CC(=O)N1N=C(c2cccc([N+](=O)[O-])c2)OC1(C)CC(=O)Nc1ccccc1 (stereo not shown) | -12%
CCCN1CCC(=O)N([C@H](CO)Cc2ccccc2)CC1 | 0.476%
CC(=O)Nc1cc(C(=O)O)ccc1S(=O)(=O)c1ccc(C)cc1 | 6.18%
COc1ccccc1OCC(=O)N/N=C1/C=C(C)CC1 | -3.82%
Cc1ccc(S(=O)(=O)N2CCCCC2)c2nsnc12 | -54.9%
